Test results as given in PubChem BioAssay (NCI).
About 83,000 compounds went through this panel and 20% of them were active in at least one assay; those are over-represented in the sample as a whole.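 For each line, cells grew in 96-well plates with the test compound present at a single concentration for 48 hours.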 Calls of active or inactive are those of the source. How the source made its calls: active means growth percent below 10; inactive means the rest.

Columns and labels:
Experiment in all cases: NCI-60 one-dose screen, 48 h (100 = growth as untreated, 0 = no growth, -100 = all killed)
Details in all cases: 10 µM unless noted
SK-MEL-2 melanoma = tested on: SK-MEL-2 melanoma
EKVX NSCLC = tested on: EKVX NSCLC
SN12C renal = tested on: SN12C renal
UO-31 renal = tested on: UO-31 renal
TK-10 renal = tested on: TK-10 renal
ACHN renal = tested on: ACHN renal
CAKI-1 renal = tested on: CAKI-1 renal
A498 renal = tested on: A498 renal
CCRF-CEM leukemia = tested on: CCRF-CEM leukemia
MOLT-4 leukemia = tested on: MOLT-4 leukemia
SR leukemia = tested on: SR leukemia
RPMI-8226 leukemia = tested on: RPMI-8226 leukemia
OVCAR-8 ovarian = tested on: OVCAR-8 ovarian
OVCAR-5 ovarian = tested on: OVCAR-5 ovarian
OVCAR-4 ovarian = tested on: OVCAR-4 ovarian
SK-OV-3 ovarian = tested on: SK-OV-3 ovarian
IGROV1 ovarian = tested on: IGROV1 ovarian
OVCAR-3 ovarian = tested on: OVCAR-3 ovarian
HS 578T breast = tested on: HS 578T breast
NCI/ADR-RES ovarian = tested on: NCI/ADR-RES ovarian

Measured: growth

Cc1nc2c(c(=O)[nH]1)C(c1ccccc1)c1ccc3ccccc3c1O2 (stereo unspecified)
active: OVCAR-3 ovarian 0.0339%
inactive: SK-MEL-2 melanoma 16.5% | EKVX NSCLC 60.5% | SN12C renal 44.6% | UO-31 renal 38.6% | TK-10 renal 74% | ACHN renal 39.8% | CAKI-1 renal 30% | A498 renal 20.6% | CCRF-CEM leukemia 13% | MOLT-4 leukemia 41% | SR leukemia 19.3% | RPMI-8226 leukemia 27.1% | OVCAR-8 ovarian 34.5% | OVCAR-5 ovarian 87.2% | OVCAR-4 ovarian 64.2% | SK-OV-3 ovarian 11.1% | IGROV1 ovarian 38.9% | HS 578T breast 22.6%

CCCCC#Cc1c(I)n(C)c(=O)[nH]c1=O
inactive: SK-MEL-2 melanoma 63.2% | EKVX NSCLC 52.9% | SN12C renal 39.4% | TK-10 renal 50% | A498 renal 94.2% | RPMI-8226 leukemia 19.2% | OVCAR-5 ovarian 80.2% | SK-OV-3 ovarian 95.5% | NCI/ADR-RES ovarian 85.7%
active: UO-31 renal -78% | ACHN renal -75.7% | CAKI-1 renal -54.2% | CCRF-CEM leukemia -51.4% | MOLT-4 leukemia -61.1% | SR leukemia -35.9% | OVCAR-8 ovarian -12.4% | OVCAR-4 ovarian -80.2% | IGROV1 ovarian -92.5% | OVCAR-3 ovarian -90.7% | HS 578T breast -6.87%

COc1ccc(CCN2C(=O)/C(=C/c3ccc(C4Oc5ccccc5C5CC(c6ccccc6)=NN54)cc3)SC2=S)cc1 (stereo unspecified)
inactive: SK-MEL-2 melanoma 103% | EKVX NSCLC 97.4% | SN12C renal 101% | UO-31 renal 80.7% | TK-10 renal 104% | ACHN renal 102% | CAKI-1 renal 89.8% | A498 renal 115% | CCRF-CEM leukemia 36.6% | MOLT-4 leukemia 100% | SR leukemia 105% | RPMI-8226 leukemia 96% | OVCAR-8 ovarian 108% | OVCAR-5 ovarian 103% | OVCAR-4 ovarian 109% | SK-OV-3 ovarian 103% | IGROV1 ovarian 100% | OVCAR-3 ovarian 105% | HS 578T breast 103%

COc1cccc(-c2cc(-c3cccc(Cl)c3)c(C#N)c(=O)[nH]2)c1
inactive: SK-MEL-2 melanoma 60.8% | EKVX NSCLC 90.4% | SN12C renal 85.2% | UO-31 renal 71.5% | TK-10 renal 95.9% | ACHN renal 94.2% | CAKI-1 renal 64.9% | A498 renal 45.8% | CCRF-CEM leukemia 28.2% | MOLT-4 leukemia 64.8% | SR leukemia 45.5% | RPMI-8226 leukemia 64.3% | OVCAR-8 ovarian 89.6% | OVCAR-5 ovarian 96.7% | OVCAR-4 ovarian 73% | SK-OV-3 ovarian 81% | IGROV1 ovarian 71.8% | OVCAR-3 ovarian 51% | HS 578T breast 49.3%

NS(=O)(=O)c1ccc(NC(=O)/C(=C\c2ccc(Cl)cc2Cl)NC(=O)c2ccccc2)cc1
inactive: SK-MEL-2 melanoma 95.3% | EKVX NSCLC 99.6% | SN12C renal 94.7% | UO-31 renal 75.8% | TK-10 renal 104% | ACHN renal 98.2% | CAKI-1 renal 88.6% | A498 renal 95% | CCRF-CEM leukemia 105% | MOLT-4 leukemia 92.3% | SR leukemia 96.6% | RPMI-8226 leukemia 92.2% | OVCAR-8 ovarian 101% | OVCAR-5 ovarian 108% | OVCAR-4 ovarian 97.7% | SK-OV-3 ovarian 96.3% | IGROV1 ovarian 74.9% | OVCAR-3 ovarian 113% | HS 578T breast 89.6% | NCI/ADR-RES ovarian 98.2%

CCCCNc1nnc2n(Cc3ccccc3)c(=O)c3c4c(sc3n12)CCCC4
active: SR leukemia 9.01%
inactive: SK-MEL-2 melanoma 41.6% | EKVX NSCLC 60.8% | SN12C renal 46% | UO-31 renal 34.2% | TK-10 renal 59.3% | ACHN renal 40.8% | CAKI-1 renal 42.6% | A498 renal 45.4% | CCRF-CEM leukemia 59.2% | MOLT-4 leukemia 10.4% | RPMI-8226 leukemia 34.4% | OVCAR-8 ovarian 46.2% | OVCAR-5 ovarian 106% | OVCAR-4 ovarian 71.7% | SK-OV-3 ovarian 62.5% | IGROV1 ovarian 46.7% | OVCAR-3 ovarian 49.2% | HS 578T breast 71.5%

O=c1nc(-c2ccccc2)c2cc(-c3ccc(C(F)(F)F)nc3)ccc2[nH]1
inactive: SK-MEL-2 melanoma 103% | EKVX NSCLC 97.8% | SN12C renal 102% | UO-31 renal 75.8% | TK-10 renal 99.9% | ACHN renal 96.5% | CAKI-1 renal 93.1% | A498 renal 104% | CCRF-CEM leukemia 46.5% | MOLT-4 leukemia 83.3% | SR leukemia 93.2% | RPMI-8226 leukemia 91.3% | OVCAR-8 ovarian 106% | OVCAR-5 ovarian 97.6% | OVCAR-4 ovarian 108% | SK-OV-3 ovarian 105% | IGROV1 ovarian 111% | OVCAR-3 ovarian 96% | HS 578T breast 95.7%

COC(=O)c1nc(-c2ccccc2)oc1S(=O)(=O)NCC(c1ccc(Cl)cc1)N1CCOCC1 (stereo unspecified)
inactive: SK-MEL-2 melanoma 80.9% | EKVX NSCLC 96.7% | SN12C renal 81.2% | UO-31 renal 60% | TK-10 renal 62.3% | ACHN renal 64.7% | CAKI-1 renal 71.2% | A498 renal 90.4% | OVCAR-8 ovarian 65% | OVCAR-5 ovarian 77.7% | OVCAR-4 ovarian 86.2% | SK-OV-3 ovarian 97% | IGROV1 ovarian 61.1% | OVCAR-3 ovarian 35.1% | HS 578T breast 85.8%
active: CCRF-CEM leukemia -21% | MOLT-4 leukemia 7.96% | SR leukemia 1.88% | RPMI-8226 leukemia 7.86%

CCOC(=O)/C=C1\S/C(=N\Nc2cc(=O)[nH]c3ccccc23)N(c2ccccc2)C1=O
inactive: SK-MEL-2 melanoma 110% | EKVX NSCLC 104% | SN12C renal 98.9% | UO-31 renal 77.6% | TK-10 renal 117% | ACHN renal 102% | CAKI-1 renal 92.8% | A498 renal 125% | CCRF-CEM leukemia 101% | MOLT-4 leukemia 103% | SR leukemia 96.6% | RPMI-8226 leukemia 112% | OVCAR-8 ovarian 100% | OVCAR-5 ovarian 101% | OVCAR-4 ovarian 84.3% | SK-OV-3 ovarian 101% | IGROV1 ovarian 105% | OVCAR-3 ovarian 104% | HS 578T breast 101%

C/C(Cc1ccc(Cl)cc1)=C(\c1ccc(OCCCN(C)C)cc1)c1ccc(OC(=O)Cc2ccccc2)cc1
inactive: SK-MEL-2 melanoma 100% | EKVX NSCLC 101% | SN12C renal 105% | UO-31 renal 96% | TK-10 renal 98.4% | ACHN renal 107% | CAKI-1 renal 97% | A498 renal 113% | CCRF-CEM leukemia 83.6% | MOLT-4 leukemia 77.3% | SR leukemia 77.3% | RPMI-8226 leukemia 105% | OVCAR-8 ovarian 113% | OVCAR-5 ovarian 105% | OVCAR-4 ovarian 107% | SK-OV-3 ovarian 85.6% | IGROV1 ovarian 106% | OVCAR-3 ovarian 101% | HS 578T breast 105% | NCI/ADR-RES ovarian 103%

S=c1nc2oc(-c3ccccc3)c(-c3ccccc3)c2c(/N=C\c2ccco2)[nH]1
inactive: SK-MEL-2 melanoma 92.1% | EKVX NSCLC 95.7% | SN12C renal 99.1% | UO-31 renal 81.2% | TK-10 renal 99.6% | ACHN renal 93.8% | CAKI-1 renal 92.3% | A498 renal 101% | CCRF-CEM leukemia 108% | MOLT-4 leukemia 84% | SR leukemia 86.3% | RPMI-8226 leukemia 97.6% | OVCAR-8 ovarian 97.4% | OVCAR-5 ovarian 87.7% | OVCAR-4 ovarian 93.6% | SK-OV-3 ovarian 109% | IGROV1 ovarian 101% | OVCAR-3 ovarian 98.4% | HS 578T breast 81.9% | NCI/ADR-RES ovarian 100%

C[n+]1ccc(CCc2c[nH]c3ccccc23)cc1
inactive: SK-MEL-2 melanoma 81.7% | EKVX NSCLC 53.9% | SN12C renal 93.7% | UO-31 renal 76.7% | TK-10 renal 81.2% | ACHN renal 90.9% | CAKI-1 renal 92.6% | A498 renal 71.9% | CCRF-CEM leukemia 101% | MOLT-4 leukemia 90.5% | SR leukemia 83.8% | RPMI-8226 leukemia 94% | OVCAR-8 ovarian 107% | OVCAR-5 ovarian 86.5% | OVCAR-4 ovarian 99.4% | SK-OV-3 ovarian 77.3% | IGROV1 ovarian 87.7% | OVCAR-3 ovarian 107% | HS 578T breast 104%

CN1CCN(Cc2ccc(NC(=O)c3cncc(C#Cc4cnc(N)c5ncccc45)c3)cc2C(F)(F)F)CC1
inactive: EKVX NSCLC 33.3% | CCRF-CEM leukemia 19.3% | MOLT-4 leukemia 14.5% | SR leukemia 12.4% | RPMI-8226 leukemia 19.5% | OVCAR-3 ovarian 15.3%
active: SK-MEL-2 melanoma -77.3% | SN12C renal -33.2% | UO-31 renal -92.3% | TK-10 renal -63.8% | ACHN renal -75.6% | CAKI-1 renal -23.9% | A498 renal -27% | OVCAR-8 ovarian -29% | OVCAR-5 ovarian -26.5% | OVCAR-4 ovarian -21.9% | SK-OV-3 ovarian 2.59% | IGROV1 ovarian -50.8% | HS 578T breast -30.3% | NCI/ADR-RES ovarian -55.3%

S=c1[nH]c(=S)c2c(-c3ccccc3)c(-c3ccccc3)oc2[nH]1
inactive: SK-MEL-2 melanoma 99.6% | EKVX NSCLC 103% | SN12C renal 95.3% | UO-31 renal 81.6% | TK-10 renal 124% | ACHN renal 106% | CAKI-1 renal 101% | A498 renal 70.9% | CCRF-CEM leukemia 114% | MOLT-4 leukemia 101% | SR leukemia 94.2% | RPMI-8226 leukemia 107% | OVCAR-8 ovarian 110% | OVCAR-5 ovarian 95.2% | OVCAR-4 ovarian 95.2% | SK-OV-3 ovarian 103% | IGROV1 ovarian 99.6% | OVCAR-3 ovarian 105% | HS 578T breast 104% | NCI/ADR-RES ovarian 103%

Cc1ccc(S(=O)(=O)Oc2ccc3sc4cccc(NCCN(C)C)c4c(=O)c3c2)cc1
active: SK-MEL-2 melanoma -71.2% | EKVX NSCLC -84% | SN12C renal -77.2% | UO-31 renal -95.5% | TK-10 renal -83.2% | ACHN renal -95.9% | CAKI-1 renal -97.8% | A498 renal -96% | CCRF-CEM leukemia -45.8% | MOLT-4 leukemia -32.7% | SR leukemia -19.4% | RPMI-8226 leukemia -48.2% | OVCAR-8 ovarian -67.3% | OVCAR-5 ovarian -92.4% | OVCAR-4 ovarian -69.8% | SK-OV-3 ovarian -93.2% | IGROV1 ovarian -79.6% | OVCAR-3 ovarian -95.4% | HS 578T breast -58.3%

COc1cc(OC)c(C(=O)C(CN(C)C)CN(C)C)cc1OC
active: TK-10 renal -79.2% | ACHN renal -87.6% | CCRF-CEM leukemia -58.1% | MOLT-4 leukemia -39.8% | SR leukemia -49.3% | RPMI-8226 leukemia -18.1% | OVCAR-3 ovarian 1.07%
inactive: SK-MEL-2 melanoma 105% | EKVX NSCLC 20.3% | SN12C renal 107% | UO-31 renal 10.4% | CAKI-1 renal 20.3% | A498 renal 113% | OVCAR-8 ovarian 104% | OVCAR-5 ovarian 110% | OVCAR-4 ovarian 54.1% | SK-OV-3 ovarian 85.1% | IGROV1 ovarian 109% | HS 578T breast 108% | NCI/ADR-RES ovarian 94.3%
